Assay results reported in PubChem BioAssay AID1159580 (chemical genetic matrix, 2015).
Several values for one entry are separate records, joined by “and”; a condition that tells them apart may be missing. Equal entries are not always repeated. Hit rate of the full screen: of about 5,500 compounds, about 2,000 (36%) were called active. Roughly 18% stayed inconclusive and do not appear here. Rule as the data show it: active = normalized growth mostly below about 0.91 (no sharp cut-off); inconclusive = no clear call, values can overlap the other calls; inactive = mostly above about 0.92. The list shows a part of the results.

Test: chemical genetic growth profiling, strain panel (AID 1159580);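 also: tested at 20 µM; growth read once vehicle control cultures reached saturation at 30 °C; 1 = growth at the plate median or of vehicle wells; lower values mean less growth of the strain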
Conditions: S. cerevisiae deletion strains, growth OD

Measured: normalized growth

COc1ccc([C@@H](C)C(=O)c2ccc(O)cc2O)cc1
active: locus YDR137W, strain rgp1, active compounds read low 0.797 | locus YGL086W, strain mad1, active compounds read low 0.921 | locus YKR001C, strain vps1, active compounds read low 0.798 | locus YLR039C, strain RIC1, active compounds read low 1.57 [resistant] | locus YLR262C, strain YPT6 (second series), active compounds read low 0.788 | locus YLR330W, strain CHS5, active compounds read low 0.888 | locus YLR418C, strain cdc73, active compounds read low 0.796 | locus YNL307C, strain MCK1, active compounds read low 0.761 | locus YOL147C, strain pex11, active compounds read low 0.931 | locus YOR184W, strain ser1, active compounds read low 0.866 | locus YOR270C, strain vph1, active compounds read low 0.737 | locus YPR163C, strain tif3, active compounds read low 0.86
inactive: locus YAL021C, strain ccr4, active compounds read low 0.987 | locus YAL026C, strain drs2, active compounds read low 0.969 | locus YAL030W, strain snc1, active compounds read low 0.983 | locus YBL061C, strain skt5, active compounds read low 0.976 | locus YBR009C, strain hhf1, active compounds read low 0.962 | locus YBR021W, strain FUR4, active compounds read low 0.996 | locus YBR023C, strain chs3, active compounds read low 0.974 | locus YBR171W, strain sec66, active compounds read low 0.95 | locus YBR229C, strain ROT2, active compounds read low 0.982 | locus YBR231C, strain swc5, active compounds read low 0.983 | locus YBR279W, strain paf1, active compounds read low 0.978 | locus YCL011C, strain gbp2, active compounds read low 0.987 | locus YCL016C, strain dcc1, active compounds read low 0.985 | locus YCL029C, strain bik1, active compounds read low 0.96 | locus YCL061C, strain MRC1, active compounds read low 0.994 | locus YCL069W, strain vba3, active compounds read low 0.955 | locus YCR088W, strain abp1, active compounds read low 0.967 | locus YDL005C, strain med2, active compounds read low 0.969 | locus YDL035C, strain GPR1, active compounds read low 0.98 | locus YDL040C, strain nat1, active compounds read low 0.97 | locus YDL074C, strain BRE1, active compounds read low 0.927 | locus YDL101C, strain DUN1, active compounds read low 0.955 | locus YDL185W, strain tfp1, active compounds read low 0.959 | locus YDL192W, strain arf1, active compounds read low 0.931 | locus YDR001C, strain nth1, active compounds read low 0.979 | locus YDR069C, strain doa4, active compounds read low 0.965 | locus YDR101C, strain arx1, active compounds read low 0.961 | locus YDR159W, strain sac3, active compounds read low 0.969 | locus YDR162C, strain NBP2, active compounds read low 0.937 | locus YDR195W, strain ref2 1.11 | locus YDR297W, strain sur2, active compounds read low 0.994 | locus YDR318W, strain mcm21, active compounds read low 0.93 | locus YDR334W, strain swr1, active compounds read low 0.957 | locus YDR335W, strain msn5, active compounds read low 0.968 | locus YDR388W, active compounds read low 0.969 | locus YDR392W, strain spt3, active compounds read low 0.749 | locus YDR502C, strain sam2, active compounds read low 0.931 | locus YEL003W, strain gim4, active compounds read low 0.962 | locus YEL037C, strain rad23, active compounds read low 0.966 | locus YEL061C, strain CIN8 (second series), active compounds read low 0.957 | locus YER015W, strain faa2, active compounds read low 0.986 | locus YER016W, strain bim1, active compounds read low 0.973 | locus YER110C, active compounds read low 0.969 | locus YER111C, strain swi4, active compounds read low 0.965 | locus YER155C, strain BEM2 (second series), active compounds read low 0.952 | locus YER155C, strain BEM2, active compounds read low 0.971 | locus YER167W, strain BCK2, active compounds read low 0.973 | locus YFR010W, strain ubp6, active compounds read low 0.979 | locus YGL078C, strain dbp3, active compounds read low 0.981 | locus YGL167C, strain pmr1, active compounds read low 0.96 | locus YGL173C, strain kem1, active compounds read low 0.959 | locus YGL227W, strain vid30, active compounds read low 0.983 | locus YGL240W, strain doc1, active compounds read low 0.991 | locus YGL248W, strain PDE1, active compounds read low 0.939 | locus YGL253W, strain hxk2, active compounds read low 0.976 | locus YGR135W, strain pre9, active compounds read low 0.948 | locus YGR252W, strain gcn5, active compounds read low 0.92 | locus YHR013C, strain ard1, active compounds read low 0.944 | locus YHR027C, strain rpn1, active compounds read low 0.964 | locus YHR030C, strain SLT2, active compounds read low 0.991 and 0.996 | locus YHR079C, strain IRE1 (second series), active compounds read low 0.971 | locus YHR079C, strain IRE1, active compounds read low 0.978 | locus YHR094C, strain hxt1, active compounds read low 0.977 | locus YHR129C, strain ARP1, active compounds read low 0.959 | locus YHR142W, strain chs7, active compounds read low 0.929 | locus YHR200W, strain rpn10, active compounds read low 0.982 | locus YIL066C, strain RNR3, active compounds read low 0.961 | locus YIL073C, strain SPO22, active compounds read low 0.955 | locus YIL125W, strain kgd1, active compounds read low 0.98 | locus YIR030C, strain dcg1, active compounds read low 0.973 | locus YJL092W, strain hpr5, active compounds read low 0.978 | locus YJL095W, strain BCK1 (second series), active compounds read low 0.987 | locus YJL095W, strain BCK1, active compounds read low 0.864 and 0.977 | locus YJL115W, strain asf1, active compounds read low 0.98 | locus YJL129C, strain trk1, active compounds read low 0.878 | locus YJL134W, strain LCB3, active compounds read low 0.989 | locus YJL154C, strain vps35, active compounds read low 0.955 | locus YJL164C, strain tpk1, active compounds read low 0.965 | locus YJL166W, strain qcr8, active compounds read low 0.965 | locus YJL168C, strain set2, active compounds read low 0.97 | locus YJL187C, strain SWE1 (second series), active compounds read low 0.953 | locus YJL187C, strain SWE1, active compounds read low 0.97 | locus YJR043C, strain POL32, active compounds read low 1.03 | locus YJR066W, strain TOR1, active compounds read low 0.873 | locus YKL009W, strain mrt4, active compounds read low 0.963 | locus YKL068W, active compounds read low 0.974 | locus YKL085W, strain MDH1 (second series), active compounds read low 0.97 | locus YKL085W, strain MDH1, active compounds read low 0.97 | locus YKL160W, strain elf1, active compounds read low 0.975 | locus YKR026C, strain gcn3, active compounds read low 0.97 | locus YKR091W, strain srl3, active compounds read low 0.981 | locus YLL001W, strain dnm1, active compounds read low 0.966 | locus YLL026W, active compounds read low 0.988 | locus YLL041C, strain sdh2, active compounds read low 0.953 | locus YLR027C, strain aat2, active compounds read low 0.991 | locus YLR058C, strain SHM2, active compounds read low 0.977 | locus YLR102C, strain apc9, active compounds read low 0.969 | locus YLR113W, strain HOG1, active compounds read low 1.01 | locus YLR221C, strain rsa3, active compounds read low 0.971 | locus YLR258W, strain gsy2, active compounds read low 0.954 | locus YLR262C, strain YPT6, active compounds read low 0.738 | locus YLR268W, strain sec22, active compounds read low 0.968 | locus YLR320W, strain mms22, active compounds read low 0.895 | locus YLR342W, strain FKS1, active compounds read low 0.96 | locus YLR357W, strain rsc2, active compounds read low 1.03 | locus YLR370C, strain arc18, active compounds read low 0.974 | locus YLR371W, strain rom2, active compounds read low 0.921 | locus YLR384C, strain iki3, active compounds read low 0.982 | locus YML016C, strain PPZ1, active compounds read low 0.981 | locus YML032C, strain rad52, active compounds read low 0.919 | locus YML120C, strain ndi1, active compounds read low 0.976 | locus YML124C, strain tub3, active compounds read low 0.968 | locus YMR058W, strain fet3, active compounds read low 0.979 | locus YMR078C, strain ctf18, active compounds read low 0.955 | locus YMR125W, strain sto1, active compounds read low 0.961 | locus YMR129W, active compounds read low 0.983 | locus YMR205C, strain PFK2, active compounds read low 0.914 | locus YMR223W, strain ubp8, active compounds read low 0.944 | locus YMR231W, strain pep5, active compounds read low 0.972 | locus YMR307W, strain GAS1, active compounds read low 0.692 | locus YNL067W, strain RPL9B, active compounds read low 0.967 | locus YNL071W, strain lat1, active compounds read low 0.948 | locus YNL153C, strain GIM3, active compounds read low 0.953 | locus YNL183C, strain NPR1, active compounds read low 0.915 | locus YNL209W, strain ssb2, active compounds read low 0.975 | locus YNL233W, strain BNI4, active compounds read low 0.934 | locus YNL248C, strain rpa49, active compounds read low 0.976 | locus YNL250W, strain rad50, active compounds read low 1.01 | locus YNL271C, strain bni1, active compounds read low 0.975 | locus YNL298W, strain CLA4, active compounds read low 0.945 | locus YNL322C, strain KRE1 (second series), active compounds read low 0.986 | locus YNR049C, strain mso1, active compounds read low 0.963 | locus YNR052C, strain pop2, active compounds read low 0.943 | locus YOL012C, strain htz1 1.31 | locus YOR001W, strain rrp6, active compounds read low 0.953 | locus YOR061W, strain CKA2, active compounds read low 0.999 | locus YOR069W, strain VPS5, active compounds read low 0.974 | locus YOR070C, strain gyp1, active compounds read low 0.987 | locus YOR080W, strain dia2, active compounds read low 0.975 | locus YOR083W, strain WHI5, active compounds read low 0.973 | locus YOR106W, strain vam3, active compounds read low 0.97 | locus YOR136W, strain idh2, active compounds read low 0.967 | locus YOR144C, strain elg1, active compounds read low 0.961 | locus YOR231W, strain MKK1, active compounds read low 0.953 | locus YOR265W, strain rbl2, active compounds read low 0.969 | locus YOR290C, strain snf2, active compounds read low 0.982 | locus YOR316C, strain cot1, active compounds read low 0.979 | locus YPL051W, strain arl3, active compounds read low 0.975 | locus YPL078C, strain atp4, active compounds read low 0.958 | locus YPL106C, strain sse1, active compounds read low 1.02 | locus YPL240C, strain hsp82, active compounds read low 0.965 | locus YPL241C, strain CIN2, active compounds read low 0.971 | locus YPL256C, strain CLN2, active compounds read low 0.969 | locus YPR119W, strain clb2, active compounds read low 0.966 | locus YPR141C, strain kar3, active compounds read low 0.98 | locus YPR167C, strain met16, active compounds read low 0.965 | strain wtn01, active compounds read low 0.94
